From PubChem BioAssay (NCI)
About 79,000 compounds went through this panel and 15% of them were active in at least one assay; those are over-represented in the sample as a whole. Calls of active or inactive are those of the source. Cut-off read from the data, not from the text of the source: active = growth inhibition above about 70%; inactive = the rest.

Columns and labels:
[1] = NCI Yeast Anticancer Drug Screen. Data for the rad52 strain (AID 147);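 note: 0% = growth of vehicle-treated control cultures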; details: S. cerevisiae rad52 mutant growth inhibition, stronger effect = higher value
Outline: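 DNA repair-defective yeast; compound exposure; growth scored against vehicle controls.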

[2] = NCI Yeast Anticancer Drug Screen. Data for the wt1 strain (AID 149);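 note: 0% = growth of vehicle-treated wt1 cultures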; details: S. cerevisiae wt1 strain (SPY 50644) growth inhibition, stronger effect = higher value
Outline: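 Measured: growth of wt1 yeast under compound versus vehicle treatment, reported as inhibition.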

[3] = NCI Yeast Anticancer Drug Screen. Data for the rad50EPP+ strain (AID 151);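 note: 0% = growth of vehicle-treated control cultures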; details: S. cerevisiae rad50 mutant strain, stronger effect = higher value
Outline: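 rad50EPP+ yeast treated with test compounds. Readout: growth vs vehicle control.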

[4] = NCI Yeast Anticancer Drug Screen. Data for the mgt1 strain (AID 153); details: S. cerevisiae mgt1 mutant growth inhibition, stronger effect = higher value
Outline: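 Growth inhibition relative to vehicle controls was scored for the mgt1 yeast strain after compound exposure.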

[5] = NCI Yeast Anticancer Drug Screen. Data for the rad50 strain (AID 155);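 note: 0% = growth of vehicle-only cultures of the same strain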; details: S. cerevisiae rad50 strain growth inhibition, stronger effect = higher value
Outline: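 Growth of the mutant yeast was measured after compound exposure and referenced to vehicle-treated cultures.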

[6] = NCI Yeast Anticancer Drug Screen. Data for the mec2-1 strain (AID 157); details: S. cerevisiae mec2-1 strain, stronger effect = higher value
Outline: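 Growth inhibition is read against vehicle-treated controls after compound exposure of the mec2-1 yeast strain, which is defective in DNA damage repair or cell cycle control.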

[7] = NCI Yeast Anticancer Drug Screen. Data for the sgs1 mgt1 strain (AID 161);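 note: 0% = growth of cultures given vehicle only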; details: S. cerevisiae sgs1 mgt1 strain, stronger effect = higher value
Outline: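 Yeast cells carrying a defined DNA-repair defect were exposed to test compounds. Growth inhibition was measured relative to vehicle-treated controls.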

[8] = NCI Yeast Anticancer Drug Screen. Data for the CLN2oe strain (AID 163);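 note: 0% = growth of vehicle-only control cultures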; details: S. cerevisiae CLN2oe strain, stronger effect = higher value
Outline: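 Compound-treated yeast; growth vs vehicle ctrl = % inhibition. Genetically altered strain (cell-cycle control).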

[9] = NCI Yeast Anticancer Drug Screen. Data for the cln2 rad14 strain (AID 165);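 note: 0% = growth equal to vehicle treated cultures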; details: S. cerevisiae cln2 rad14 strain, stronger effect = higher value
Outline: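 Growth inhibition, relative to vehicle-treated controls, is the read-out. The test organism is a yeast strain with defined genetic alterations, cln2 rad14.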

[10] = NCI Yeast Anticancer Drug Screen. Data for the bub3 strain (AID 167); details: S. cerevisiae bub3 mutant strain, stronger effect = higher value
Outline: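 Whole-cell yeast assay. The mutant strain was incubated with compounds, and growth inhibition was determined by comparison with vehicle-treated cells.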

[11] = NCI Yeast Anticancer Drug Screen. Data for the wt2 strain (AID 169);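 note: 0% = growth of vehicle-treated yeast cultures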; details: S. cerevisiae wt2 strain growth inhibition, stronger effect = higher value
Outline: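 Compound exposure of yeast; growth compared with vehicle controls; inhibition reported.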

[12] = NCI Yeast Anticancer Drug Screen. Data for the mlh1 strain (AID 171);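 note: 0% = growth of vehicle-treated control cultures of the same strain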; details: S. cerevisiae mlh1 strain growth inhibition, stronger effect = higher value
Outline: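 Compounds are applied to a genetically altered yeast strain, and its growth is compared with that of vehicle-treated cultures to give percent inhibition.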

[13] = NCI Yeast Anticancer Drug Screen. Data for the sgs1 strain (AID 173);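 note: 0% = growth of vehicle-only control cultures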; details: S. cerevisiae sgs1 mutant, stronger effect = higher value
Outline: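 Compounds applied to genetically altered yeast; growth compared with vehicle-treated cultures to give % inhibition.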

[14] = NCI Yeast Anticancer Drug Screen. Data for the mlh1 rad18 strain (AID 175); details: S. cerevisiae mlh1 rad18 strain growth inhibition, stronger effect = higher value
Outline: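 Cells of a genetically altered yeast strain, deficient in DNA damage repair, were treated with compound. Their growth was then compared with that of vehicle-treated cultures to give inhibition.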

[15] = NCI Yeast Anticancer Drug Screen. Data for the rad18 strain (AID 177); details: S. cerevisiae rad18 mutant growth inhibition, stronger effect = higher value
Outline: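 Compounds are applied to a repair-deficient yeast strain, and growth is compared with that of vehicle-treated cultures to give percent inhibition.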

[16] = at 5.0 µM (retest, dose inferred, filed as 0.5)
[17] = at 50.0 µM (retest, dose inferred, filed as 5.0)

Measured: growth inhibition

Nc1cccc(-c2cc[cH-]c2)c1.[Fe+2].c1cc[cH-]c1
active: [1]; at 100.0 µM 95% | [3]; at 100.0 µM 76% | [4]; at 100.0 µM 93% | [5]; at 100.0 µM 96% | [6]; at 100.0 µM 79% | [10]; at 100.0 µM 86% | [11]; at 100.0 µM 95% | [12]; at 100.0 µM 96% | [13]; at 100.0 µM 99% | [15]; at 100.0 µM 97%
inactive: [1]; at 1.2 µM -2% | [1]; at 3.7 µM 6% | [1]; at 11.0 µM 15% | [1]; at 33.0 µM 39% | [2]; at 1.2 µM -1% | [2]; at 3.7 µM -3% | [2]; at 11.0 µM -3% | [2]; at 33.0 µM 2% | [2]; at 100.0 µM 50% | [3]; at 1.2 µM -1% | [3]; at 3.7 µM 9% | [3]; at 11.0 µM 21% | [3]; at 33.0 µM 20% | [4]; at 1.2 µM -4% | [4]; at 3.7 µM -3% | [4]; at 11.0 µM -2% | [4]; at 33.0 µM 4% | [5]; at 1.2 µM -3% | [5]; at 3.7 µM 3% | [5]; [16] -14% | [5]; at 11.0 µM 16% | [5]; at 33.0 µM 35% | [5]; [17] 15% | [5]; at 50.0 µM 35.5% | [6]; at 1.2 µM -2% | [6]; at 3.7 µM -3% | [6]; [16] -18% | [6]; at 11.0 µM -3% | [6]; at 33.0 µM 3% | [6]; [17] -10% | [6]; at 50.0 µM 38.5% | [7]; [16] -9% | [7]; [17] 7% | [7]; at 50.0 µM 31.4% | [8]; at 1.2 µM -11% | [8]; at 3.7 µM -5% | [8]; at 11.0 µM -6% | [8]; at 33.0 µM -1% | [8]; at 100.0 µM 64% | [9]; [16] -8% | [9]; [17] 9% | [9]; at 50.0 µM 17.6% | [10]; at 1.2 µM 6% | [10]; at 3.7 µM 6% | [10]; [16] 5% | [10]; at 11.0 µM 7% | [10]; at 33.0 µM 27% | [10]; [17] 68% | [10]; at 50.0 µM 58.2% | [11]; at 1.2 µM 6% | [11]; at 3.7 µM 4% | [11]; at 11.0 µM 9% | [11]; at 33.0 µM 3% | [12]; at 1.2 µM -3% | [12]; at 3.7 µM 2% | [12]; at 11.0 µM 8% | [12]; at 33.0 µM 23% | [13]; at 1.2 µM -10% | [13]; at 3.7 µM -30% | [13]; at 11.0 µM 11% | [13]; at 33.0 µM 54% | [14]; [16] -21% | [14]; [17] 39% | [14]; at 50.0 µM 55.5% | [15]; at 1.2 µM -4% | [15]; at 3.7 µM 7% | [15]; at 11.0 µM 26% | [15]; at 33.0 µM 50%
